Source: PubChem BioAssay (NCI)
Several values for one entry are separate records, joined by “and”; a condition that tells them apart may be missing. Equal entries are not always repeated. Compounds without any hit were thinned out: in the full panel of roughly 83,000, 20% have a hit.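 Activity criterion: percent growth below 10, measured after cells in 96-well plates were exposed to a single compound concentration for 48 hours.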 Activity calls are given as the source filed them.

Columns and labels:
Assay in all cases: NCI-60 one-dose screen, 48 h (100 = growth as untreated, 0 = no growth, -100 = all killed)
Conditions in all cases: 10 µM unless noted
[1] = system: SR leukemia
[2] = system: RPMI-8226 leukemia
[3] = system: OVCAR-8 ovarian
[4] = system: OVCAR-5 ovarian
[5] = system: OVCAR-4 ovarian
[6] = system: SK-OV-3 ovarian
[7] = system: IGROV1 ovarian
[8] = system: OVCAR-3 ovarian
[9] = system: HS 578T breast
[10] = system: NCI/ADR-RES ovarian
[11] = system: BT-549 breast
[12] = system: MDA-MB-435 melanoma
[13] = system: SW-620 colon
[14] = system: MCF7 breast
[15] = system: HCT-116 colon
[16] = system: HCC-2998 colon
[17] = system: KM12 colon
[18] = system: T-47D breast

## O=[N+]([O-])c1ccc(N/N=C\c2cc(Br)ccc2O)nc1
[1]
  growth: 20.2% (inactive) and 3.08% (active)
[2]
  growth: 32.5% (inactive) and -9.9% (active)
[3]
  growth: 11.9% (inactive) and 3.96% (active)
[4]
  growth: 52% (inactive) and 54.4% (inactive)
[5]
  growth: 20.3% (inactive) and 7.71% (active)
[6]
  growth: 27.1% (inactive) and 27.7% (inactive)
[7]
  growth: 13.5% (inactive) and 8.02% (active)
[8]
  growth: 11.2% (inactive) and 24.5% (inactive)
[9]
  growth: 39.1% (inactive) and 61.4% (inactive)
[10]
  growth: 5.25% (active) and 6.08% (active)
[11]
  growth: 25.6% (inactive)
[12]
  growth: 29.3% (inactive) and 25.2% (inactive)
[13]
  growth: 27.3% (inactive) and 34.3% (inactive)
[14]
  growth: 13.4% (inactive) and 13.6% (inactive)
[15]
  growth: 10.1% (inactive) and 15.2% (inactive)
[16]
  growth: 23.2% (inactive) and 23% (inactive)
[17]
  growth: 32.5% (inactive) and 24% (inactive)

## Clc1ccc(NC(Nc2ccc(Cl)cc2)C(Cl)(Cl)Cl)cc1
[1]
  growth: 99.4% (inactive)
[2]
  growth: 95.9% (inactive)
[3]
  growth: 93.6% (inactive) and 107% (inactive)
[4]
  growth: 79.9% (inactive) and 100% (inactive)
[5]
  growth: 82.4% (inactive) and 118% (inactive)
[6]
  growth: 100% (inactive) and 98% (inactive)
[8]
  growth: 89% (inactive) and 102% (inactive)
[9]
  growth: 109% (inactive)
[10]
  growth: 61.5% (inactive) and 99.4% (inactive)
[18]
  growth: 67.7% (inactive) and 82.8% (inactive)
[11]
  growth: 69.3% (inactive) and 85.8% (inactive)
[12]
  growth: 62.9% (inactive) and 97.7% (inactive)
[13]
  growth: 69% (inactive) and 98% (inactive)
[14]
  growth: 88.9% (inactive) and 92.1% (inactive)
[15]
  growth: 61.9% (inactive) and 85.4% (inactive)
[16]
  growth: 80.6% (inactive) and 92.4% (inactive)
[17]
  growth: 48.6% (inactive) and 84.9% (inactive)

## O=C(O)c1cc(C(=O)O)cc([N+](=O)[O-])c1
[1]
  growth: 86.4% (inactive)
[2]
  growth: 108% (inactive)
[3]
  growth: 106% (inactive)
[4]
  growth: 105% (inactive)
[5]
  growth: 108% (inactive)
[7]
  growth: 108% (inactive)
[8]
  growth: 111% (inactive)
[9]
  growth: 112% (inactive)
[11]
  growth: 102% (inactive)
[12]
  growth: 99% (inactive)
[13]
  growth: 107% (inactive)
[14]
  growth: 104% (inactive)
[15]
  growth: 101% (inactive)

## CC(=O)C(/C=N/C(N)=O)=C(/C)O
[1]
  growth: 96.9% (inactive)
[2]
  growth: 112% (inactive)
[3]
  growth: 104% (inactive)
[4]
  growth: 109% (inactive)
[5]
  growth: 114% (inactive)
[7]
  growth: 114% (inactive)
[8]
  growth: 121% (inactive)
[9]
  growth: 108% (inactive)
[11]
  growth: 101% (inactive)
[12]
  growth: 103% (inactive)
[13]
  growth: 105% (inactive)
[14]
  growth: 106% (inactive)
[15]
  growth: 105% (inactive)

## COc1ccc(CCN(C)CCCC(C#N)(c2ccc(OC)c(OC)c2)C(C)C)cc1OC (centres undefined)
[1]
  growth: 80.8% (inactive) and 94.1% (inactive) and 90.1% (inactive)
[2]
  growth: 83.9% (inactive) and 83.6% (inactive) and 94.5% (inactive)
[3]
  growth: 97.5% (inactive) and 93.2% (inactive)
[4]
  growth: 93.1% (inactive) and 81% (inactive) and 92.6% (inactive)
[5]
  growth: 85.1% (inactive) and 104% (inactive)
[8]
  growth: 103% (inactive) and 101% (inactive) and 96% (inactive)
[9]
  growth: 99.8% (inactive) and 88.1% (inactive) and 93.6% (inactive)
[10]
  growth: 86.6% (inactive) and 92% (inactive) and 86.1% (inactive)
[18]
  growth: 98.2% (inactive) and 106% (inactive)
[11]
  growth: 94.4% (inactive) and 93.3% (inactive) and 94.6% (inactive)
[12]
  growth: 102% (inactive) and 93.3% (inactive) and 97.9% (inactive)
[13]
  growth: 92.8% (inactive) and 100% (inactive) and 92.6% (inactive)
[14]
  growth: 89% (inactive) and 106% (inactive) and 95.3% (inactive)
[15]
  growth: 75% (inactive) and 78.9% (inactive) and 93.4% (inactive)
[16]
  growth: 99.7% (inactive) and 111% (inactive) and 97.5% (inactive)
[17]
  growth: 114% (inactive) and 115% (inactive) and 95.6% (inactive)

## O=C(Cc1cccc2ccccc12)N/N=C/c1ccc2c(c1)CCC2
[1]
  growth: 23% (inactive)
[2]
  growth: 75.1% (inactive)
[3]
  growth: 72.3% (inactive)
[4]
  growth: 80.9% (inactive)
[5]
  growth: 104% (inactive)
[6]
  growth: 83.2% (inactive)
[8]
  growth: 75.8% (inactive)
[9]
  growth: 85.3% (inactive)
[10]
  growth: 31% (inactive)
[11]
  growth: 92.5% (inactive)
[12]
  growth: 7.56% (active)
[13]
  growth: 54.8% (inactive)
[14]
  growth: 80.5% (inactive)
[15]
  growth: 66.4% (inactive)
[16]
  growth: 81.9% (inactive)

## CNC(=O)c1cccc(-c2ccc3c(N4CCOC[C@@H]4C)nc(N4CCOC[C@@H]4C)nc3n2)c1
[1]
  growth: 9.14% (active) and 1.3% (active)
[2]
  growth: 3.4% (active) and 4.33% (active)
[3]
  growth: -4.37% (active) and -7.81% (active)
[4]
  growth: 8.26% (active) and -3.61% (active)
[5]
  growth: -17.7% (active) and -18.2% (active)
[8]
  growth: 4.95% (active) and 11.5% (inactive)
[9]
  growth: -31.1% (active)
[10]
  growth: 1.66% (active) and -15.6% (active)
[18]
  growth: -24.4% (active) and -34.1% (active)
[11]
  growth: -7.8% (active) and -13.9% (active)
[12]
  growth: 2.05% (active) and -13.4% (active)
[13]
  growth: 11.4% (inactive) and 5.84% (active)
[14]
  growth: 5.66% (active) and 4.27% (active)
[15]
  growth: 27.7% (inactive) and 15.4% (inactive)
[16]
  growth: 18.6% (inactive) and 4% (active)
[17]
  growth: 11.7% (inactive) and 13.2% (inactive)

## COc1cc2c(c(OC)c1OC)-c1ccc(OC)c(=O)cc1[C@@H](NC(C)=O)CC2
[1]
  growth: 4.98% (active) and 2.6% (active) and 5.4% (active)
[2]
  growth: 9.21% (active) and 2.34% (active)
[3]
  growth: 10.3% (inactive) and 14.4% (inactive)
[5]
  growth: 48.4% (inactive) and 57.7% (inactive) and 56.4% (inactive)
[6]
  growth: 13.8% (inactive) and 25.8% (inactive) and 36.1% (inactive)
[7]
  growth: 16.5% (inactive) and 15.3% (inactive)
[8]
  growth: -57.4% (active) and -0.335% (active) and -49% (active)
[9]
  growth: 42.6% (inactive) and -0.967% (active) and 55.1% (inactive)
[10]
  growth: 0.46% (active) and 8.85% (active) and -20.9% (active)
[18]
  growth: 69.8% (inactive) and 49.2% (inactive) and 70.5% (inactive)
[11]
  growth: 4.27% (active) and -10% (active) and -7.06% (active)
[12]
  growth: -49.9% (active) and -0.781% (active) and -50.8% (active)
[13]
  growth: 23.7% (inactive) and 18.3% (inactive) and 26.4% (inactive)
[14]
  growth: 15.1% (inactive) and 15.6% (inactive) and 11.7% (inactive)
[15]
  growth: 1.53% (active) and 0.462% (active) and 0.179% (active)
[16]
  growth: 3.25% (active) and 13.4% (inactive) and -59% (active)

## Oc1c(CN2CCCCC2)ccc2cccnc12
[1]
  growth: 32.4% (inactive) and 33.2% (inactive)
[2]
  growth: 58.5% (inactive)
[3]
  growth: 33.1% (inactive) and 23.3% (inactive)
[4]
  growth: 68.9% (inactive) and 51.1% (inactive)
[5]
  growth: 29.3% (inactive)
[7]
  growth: 46% (inactive) and 55.3% (inactive)
[8]
  growth: 14.4% (inactive) and 52.7% (inactive)
[9]
  growth: 89.5% (inactive) and 89.1% (inactive)
[11]
  growth: 94.7% (inactive) and 63.4% (inactive)
[12]
  growth: 63.9% (inactive)
[13]
  growth: 44% (inactive) and 44.7% (inactive)
[14]
  growth: 38.9% (inactive)
[15]
  growth: 10.1% (inactive) and 15.2% (inactive)
[16]
  growth: 96.5% (inactive) and 59.7% (inactive)
[17]
  growth: 44.5% (inactive) and 32.6% (inactive)

## N=C1N=C(N)CS1
[1]
  growth: 99.2% (inactive)
[2]
  growth: 107% (inactive)
[3]
  growth: 99.9% (inactive)
[4]
  growth: 109% (inactive)
[5]
  growth: 99.8% (inactive)
[7]
  growth: 105% (inactive)
[8]
  growth: 106% (inactive)
[9]
  growth: 109% (inactive)
[10]
  growth: 113% (inactive)
[18]
  growth: 108% (inactive)
[11]
  growth: 120% (inactive)
[12]
  growth: 106% (inactive)
[13]
  growth: 102% (inactive)
[14]
  growth: 96.8% (inactive)
[15]
  growth: 107% (inactive)
[16]
  growth: 110% (inactive)

## CNc1ccc2nc3ccc(=[N+](C)C)cc-3sc2c1
[1]
  growth: 20.3% (inactive) and 28.5% (inactive)
[2]
  growth: 21.3% (inactive) and 8.61% (active)
[3]
  growth: -15.7% (active) and -26.8% (active)
[4]
  growth: -8.49% (active) and -6.9% (active)
[5]
  growth: -14.7% (active)
[7]
  growth: 3.81% (active) and -25.6% (active)
[8]
  growth: -7.57% (active) and -9.51% (active)
[9]
  growth: -15% (active) and 20.2% (inactive)
[11]
  growth: 49.1% (inactive)
[12]
  growth: -63.5% (active) and -47% (active)
[13]
  growth: 0.782% (active) and 2.58% (active)
[14]
  growth: -65.8% (active) and -27.2% (active)
[15]
  growth: -8.61% (active) and -49.3% (active)
[16]
  growth: 31.5% (inactive) and 33.6% (inactive)
[17]
  growth: 18.2% (inactive) and 14.2% (inactive)
